Outcome and AC50 data for one compound are collected here from PubChem BioAssay (EPA / NIEHS).

Activity calls are given as the source filed them. How the source made its calls: active means hit-call score of the fitted dose curve at least 0.9, where 1 is the maximum; inactive means score below 0.9.

Usually AC50 stands for the concentration giving half of the maximal activity seen.

Assay [1] is described as follows: UKN5_HCS_SBAD2_cell_viability: Viability Assessment in the University of Konstanz (UKN) Leist Lab Neurite Outgrowth Assay in human iPSC-derived immature Dorsal Root Ganglia Neurons (UKN5) (AID 2284056). Summed up: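 iPSC-derived immature peripheral neurons (SBAD2) seeded on Matrigel with CHIR99021, SU5402 and DAPT, dosed 1 h later for 24 h. Viability from Hoechst H-33342 and calcein-AM live staining, high-content imaging; bidirectional fit versus DMSO.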

Assay [2] in a line: UKN5_HCS_SBAD2_neurite_outgrowth: University of Konstanz (UKN) Leist Lab Neurite Outgrowth Assay in human iPSC-derived immature Dorsal Root Ganglia Neurons (UKN5) (AID 2284070). The conditions noted are these: actives raise or lower the signal. In outline:
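Neurite area from calcein-AM high-content images after 24 h exposure (staining included), with H-33342 for viability, fitted both directions against DMSO. Cells: thawed immature SBAD2 peripheral neurons, 100.000 cells/cm2, with CHIR99021, SU5402, DAPT; dosing 1 h after seeding.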

Assay [3] in a line: UKN4_HCS_LUHMES_neurite_outgrowth: University of Konstanz (UKN) Leist Lab Neurite Outgrowth Assay in human LUHMES cells (UKN4) (AID 2284206). The conditions noted are these: actives raise or lower the signal. In outline: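 After 24 h compound treatment beginning shortly after replating of 2-day-differentiated LUHMES cells, calcein-AM and H-33342 live staining allowed high-content imaging of neurite area and viability. Fitted bidirectionally against DMSO.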

Assay [4] can be described thus: UKN4_HCS_LUHMES_cell_viability: Viability Assessment in the University of Konstanz (UKN) Leist Lab Neurite Outgrowth Assay in human LUHMES cells (UKN4) (AID 2284232). Summed up: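 Viability was read by high-content imaging of calcein-AM/H-33342-stained cells after 24 h toxicant exposure, staining included. Cells: human LUHMES on day 2 of dopaminergic differentiation, dosed shortly after attachment; DMSO baseline, bidirectional curve fitting.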

Assay [5] in a line: UKN2_HCS_IMR90_cell_viability: Viability Assessment in the University of Konstanz (UKN) Leist Lab Neural Crest Cell Migration Assay in human induced IMR90 Pluripotent Stem Cells (UKN2) (AID 2284233).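 Further: cells exposed to compound for 24 h after a 24 h migration phase.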 Summed up: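 After calcein-AM/Hoechst staining, viability is quantified by high-content fluorescence imaging, relative to DMSO, in iPSC (IMR90)-derived neural crest cells. Exposure lasts 24 h, starting after a 24 h migration period on PLO/laminin/fibronectin coating.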

For `Clc1cc(Cl)c(-c2cc(Cl)c(Cl)c(Cl)c2Cl)cc1Cl`, the call in assay [1] and in assay [2] was inactive. For the same compound, the concentration at half-maximal activity (AC50) is 14.2 µM (active) in assay [3], 19.1 µM (active) in assay [4] and 13.3 µM (active) in assay [5].
